The record followed here is PubChem BioAssay (EPA / NIEHS).

Calls of active or inactive are those of the source. Rule for the calls: active = hit-call score of the fitted dose curve at least 0.9, where 1 is the maximum; inactive = score below 0.9.

Settings in all cases: mRNA level, 48 h; actives raise or lower the signal
Read-out in experiment [1]: ABC Transporter (ABCC3), ABCC3 (gene 8714)
Description: LTEA_HepaRG_ABCC3: Life Technologies and Expression Analysis (LTEA) Assay for ABC Transporter (ABCC3) using HepaRG (AID 2283462). In a few lines: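 Transcript level by TaqMan qRT-PCR, normalised to three housekeeping genes, fitted in both directions relative to vehicle. Chemicals tested in duplicate at eight half-log concentrations up to 100 uM for 48 h on HepaRG cells (0.5% DMSO).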

Read-out in experiment [2]: ABC Transporter (ABCB11), ABCB11 (gene 8647)
Briefly: LTEA_HepaRG_ABCB11: Life Technologies and Expression Analysis (LTEA) Assay for ABC Transporter (ABCB11) using HepaRG (AID 2283463). The gist of the method: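 ABCB11 transcript levels are read by Fluidigm TaqMan qRT-PCR after 48 h chemical treatment of human HepaRG cells. Concentrations span 100 uM downward in half-log steps with 0.5% DMSO; gain or loss is fitted against DMSO controls.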

Read-out in experiment [3]: ABC Transporter (ABCC2), ABCC2 (gene 1244)
Briefly: LTEA_HepaRG_ABCC2: Life Technologies and Expression Analysis (LTEA) Assay for ABC Transporter (ABCC2) using HepaRG (AID 2283464). The gist of the method:
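Endpoint is ABCC2 transcript level from qRT-PCR, normalized to three housekeeping genes and fitted bidirectionally relative to DMSO. Human HepaRG cells received test chemical for 48 h at up to 100 uM (8 points, half-log steps, 0.5% DMSO), duplicate wells.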

Read-out in experiment [4]: Broad substrate specificity ATP-binding cassette transporter ABCG2 (Homo sapiens) (UniProt Q9UNQ0)
Description: LTEA_HepaRG_ABCG2: Life Technologies and Expression Analysis (LTEA) Assay for ABC Transporter (ABCG2) using HepaRG (AID 2283465). The gist of the method: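 Read-out is ABCG2 mRNA induction or loss quantified by qRT-PCR after 48 h chemical treatment of human HepaRG cells, normalized to three housekeeping genes. Concentrations reached 100 uM top in half-log steps; fitting was bidirectional against 0.5% DMSO.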

Read-out in experiment [5]: ATP-citrate lyase (ACLY), ACLY (gene 47)
Description: LTEA_HepaRG_ACLY: Life Technologies and Expression Analysis (LTEA) Assay for ATP-citrate lyase (ACLY) using HepaRG (AID 2283466). In a few lines:
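HepaRG, 48 h exposure, 8-pt half-log dilutions (top 100 uM), 0.5% DMSO. Readout: ACLY mRNA, TaqMan qRT-PCR, housekeeping-normalized (ACTB/GAPDH/POLR2A). Bidirectional curve fit vs DMSO.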

Read-out in experiment [6]: Peroxisomal acyl-coenzyme A oxidase 1 (ACOX1) gene, ACOX1 (gene 51)
Briefly: LTEA_HepaRG_ACOX1: Life Technologies and Expression Analysis (LTEA) Assay for Peroxisomal acyl-coenzyme A oxidase 1 (ACOX1) gene using HepaRG (AID 2283467). In a few lines: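 Measured by qRT-PCR against three housekeeping genes: ACOX1 transcript change in human HepaRG cells after 48 h dosing. Concentrations ran up to 100 uM in half-log steps. Curves were fitted bidirectionally relative to 0.5% DMSO.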

Read-out in experiment [7]: Alkaline Phosphatase, Placental (ALPP) gene, ALPP (gene 250)
Description: LTEA_HepaRG_ALPP: Life Technologies and Expression Analysis (LTEA) Assay for Alkaline Phosphatase, Placental (ALPP) gene using HepaRG (AID 2283468). The gist of the method:
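ALPP transcript level, measured by qRT-PCR and normalized to three housekeeping genes (ACTB, GAPDH, POLR2A), after 48 h dosing of differentiated HepaRG in serum-free induction medium. Top concentration 100 uM with half-log dilutions (8 points, 0.5% DMSO, duplicates); bidirectional fitting relative to DMSO.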

Read-out in experiment [8]: Bcl-2 (BAD) gene, BAD (gene 572)
Briefly: LTEA_HepaRG_BAD: Life Technologies and Expression Analysis (LTEA) Assay for Bcl-2 (BAD) gene using HepaRG (AID 2283469). In a few lines: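 BAD transcript change, measured by qRT-PCR against three housekeeping genes and fitted in both directions relative to 0.5% DMSO, after 48 h chemical treatment of human HepaRG liver cells at concentrations up to 100 uM.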

Read-out in experiment [9]: Bcl-2 (BAX) gene, BAX (gene 581)
Description: LTEA_HepaRG_BAX: Life Technologies and Expression Analysis (LTEA) Assay for Bcl-2 (BAX) gene using HepaRG (AID 2283470). In a few lines:
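Concentration-response endpoint fitted in both directions relative to 0.5% DMSO vehicle. Human HepaRG cultures receive test chemicals for 48 h at up to 100 uM; BAX mRNA is quantified by qRT-PCR against housekeeping genes.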

Read-out in experiment [10]: adenosine kinase (ADK) gene, ADK (gene 132)
Briefly: LTEA_HepaRG_ADK: Life Technologies and Expression Analysis (LTEA) Assay for adenosine kinase (ADK) gene using HepaRG (AID 2283471). In a few lines: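 Differentiated HepaRG cells dosed 48 h in serum-free induction medium, 0.5% DMSO vehicle, eight half-log concentrations from 100 uM, in duplicate. ADK mRNA by TaqMan qRT-PCR normalised to ACTB, GAPDH, POLR2A; bidirectional fit versus DMSO.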

Read-out in experiment [11]: Alpha-fetoprotein (AFP) gene, AFP (gene 174)
Description: LTEA_HepaRG_AFP: Life Technologies and Expression Analysis (LTEA) Assay for Alpha-fetoprotein (AFP) gene using HepaRG (AID 2283472). The gist of the method: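 After a 48 h plating period, cells are moved to serum-free induction medium and dosed in duplicate (100 uM maximum, half-log dilutions, 0.5% DMSO) for another 48 h. Total RNA goes to TaqMan qRT-PCR; AFP signal is housekeeping-normalized.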

Read-out in another experiment: BCL2L11 (gene 10018)
Briefly: LTEA_HepaRG_BCL2L11: Life Technologies and Expression Analysis (LTEA) Assay for Bcl-2 (BCL2L11) gene using HepaRG (AID 2283473). In a few lines:
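BCL2L11 transcript levels are measured by Fluidigm qRT-PCR, normalized to three housekeeping genes. HepaRG cultures were plated 48 h, then treated 48 h with test chemical (top 100 uM, half-log, 0.5% DMSO vehicle); curves were fitted bidirectionally against DMSO.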

Read-out in experiment [12]: Apolipoprotein A-V (APOA5) gene, APOA5 (gene 116519)
Description: LTEA_HepaRG_APOA5: Life Technologies and Expression Analysis (LTEA) Assay for Apolipoprotein A-V (APOA5) gene using HepaRG (AID 2283474). In a few lines: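 APOA5 transcript levels were quantified by qRT-PCR, normalized to three housekeeping genes, after 48 h chemical treatment of HepaRG cells (8 points, 100 uM maximum, half-log steps, 0.5% DMSO). Curves fitted in both directions against vehicle.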

Read-out in experiment [13]: Apoptosis regulator Bcl-2 (Homo sapiens) (UniProt P10415)
Description: LTEA_HepaRG_BCL2: Life Technologies and Expression Analysis (LTEA) Assay for Bcl-2 gene using HepaRG (AID 2283475). In a few lines: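 Expression change of BCL2 mRNA in HepaRG after 48 h dosing, quantified by TaqMan qRT-PCR against three endogenous controls. Concentration-response used eight points up to 100 uM, vehicle 0.5% DMSO.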

Read-out in experiment [14]: Bcl-2 (BID) gene, BID (gene 637)
Briefly: LTEA_HepaRG_BID: Life Technologies and Expression Analysis (LTEA) Assay for Bcl-2 (BID) gene using HepaRG (AID 2283476). In a few lines:
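Gain or loss of BID expression is fitted relative to 0.5% DMSO vehicle. Human HepaRG liver cells received a 48 h chemical exposure over an eight-point concentration range.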

Read-out in a further experiment: Caspase-3 (Homo sapiens) (UniProt P42574)
Description: LTEA_HepaRG_CASP3: Life Technologies and Expression Analysis (LTEA) Assay for cysteine-aspartic acid protease (CASP3) using HepaRG (AID 2283477). In a few lines:
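Expression of CASP3 was quantified by TaqMan qRT-PCR against three housekeeping genes (ACTB, GAPDH, POLR2A), bidirectionally versus 0.5% DMSO. HepaRG cultures received compounds in duplicate, top 100 uM with half-log steps, for 48 h in serum-free induction medium.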

Read-out in experiment [15]: Cytochrome P450 (CYP24A1), CYP24A1 (gene 1591)
Briefly: LTEA_HepaRG_CYP24A1: Life Technologies and Expression Analysis (LTEA) Assay for Cytochrome P450 (CYP24A1) using HepaRG (AID 2283478). In a few lines: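 mRNA of CYP24A1 quantified by TaqMan qRT-PCR (ACTB/GAPDH/POLR2A normalization) after 48 h chemical exposure of HepaRG cells, top concentration 100 uM, half-log steps, 0.5% DMSO vehicle, duplicates. Curves fitted bidirectionally against DMSO baseline.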

Read-out in experiment [16]: Cytochrome P450 (CYP1A2), CYP1A2 (gene 1544)
Description: LTEA_HepaRG_CYP1A2: Life Technologies and Expression Analysis (LTEA) Assay for Cytochrome P450 (CYP1A2) using HepaRG (AID 2283479). In a few lines: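 CYP1A2 transcript measured by TaqMan qRT-PCR against three housekeeping genes after 48-hour chemical exposure of HepaRG cells. Eight-point half-log series topping at 100 uM in 0.5% DMSO, duplicates; gain or loss fitted relative to vehicle.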

Read-out in experiment [17]: Cytochrome P450 (CYP2B6), CYP2B6 (gene 1555)
Briefly: LTEA_HepaRG_CYP2B6: Life Technologies and Expression Analysis (LTEA) Assay for Cytochrome P450 (CYP2B6) using HepaRG (AID 2283481). In a few lines: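 CYP2B6 transcript level quantified by qRT-PCR against three housekeeping genes, fitted bidirectionally relative to DMSO. HepaRG cultures received chemicals for 48 h, 8-point half-log series from 100 uM in 0.5% DMSO, duplicate wells, serum-free induction medium.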

Read-out in experiment [18]: cysteine-aspartic acid protease (CASP8), CASP8 (gene 841)
Description: LTEA_HepaRG_CASP8: Life Technologies and Expression Analysis (LTEA) Assay for cysteine-aspartic acid protease (CASP8) using HepaRG (AID 2283480). In a few lines: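 HepaRG, 48 h exposure, duplicate wells; 8 conc, half-log from 100 uM, 0.5% DMSO. Serum-free induction medium. CASP8 mRNA by TaqMan qRT-PCR, norm. ACTB/GAPDH/POLR2A; gain/loss fitted vs DMSO.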

Chain of Broad substrate specificity ATP-binding cassette transporter ABCG2 (Homo sapiens) (Q9UNQ0 whole entry, looked up): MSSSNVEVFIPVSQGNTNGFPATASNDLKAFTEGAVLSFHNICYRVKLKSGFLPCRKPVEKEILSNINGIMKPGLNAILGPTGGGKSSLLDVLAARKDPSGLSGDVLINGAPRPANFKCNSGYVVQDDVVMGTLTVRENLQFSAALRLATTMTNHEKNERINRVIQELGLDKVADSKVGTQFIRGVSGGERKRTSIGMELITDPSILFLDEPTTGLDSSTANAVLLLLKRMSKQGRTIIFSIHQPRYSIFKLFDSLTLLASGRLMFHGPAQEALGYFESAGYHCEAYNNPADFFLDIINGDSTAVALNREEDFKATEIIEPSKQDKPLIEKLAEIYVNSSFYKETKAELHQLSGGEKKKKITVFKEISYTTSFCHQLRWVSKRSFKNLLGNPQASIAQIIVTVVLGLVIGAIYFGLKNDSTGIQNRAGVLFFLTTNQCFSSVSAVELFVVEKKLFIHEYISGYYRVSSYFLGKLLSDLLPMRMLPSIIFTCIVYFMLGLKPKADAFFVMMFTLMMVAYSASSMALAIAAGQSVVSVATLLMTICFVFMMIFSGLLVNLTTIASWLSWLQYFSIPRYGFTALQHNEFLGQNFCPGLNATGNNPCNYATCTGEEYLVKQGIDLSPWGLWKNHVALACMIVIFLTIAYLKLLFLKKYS
Chain of Caspase-3 (Homo sapiens) (P42574 whole entry, looked up): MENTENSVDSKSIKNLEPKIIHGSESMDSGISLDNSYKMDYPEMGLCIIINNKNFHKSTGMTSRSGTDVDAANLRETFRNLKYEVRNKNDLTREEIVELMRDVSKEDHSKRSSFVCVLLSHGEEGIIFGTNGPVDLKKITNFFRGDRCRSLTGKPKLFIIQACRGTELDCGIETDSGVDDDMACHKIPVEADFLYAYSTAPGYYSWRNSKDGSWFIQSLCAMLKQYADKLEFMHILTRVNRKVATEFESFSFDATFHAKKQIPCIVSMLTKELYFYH
Chain of Apoptosis regulator Bcl-2 (Homo sapiens) (P10415 whole entry, looked up): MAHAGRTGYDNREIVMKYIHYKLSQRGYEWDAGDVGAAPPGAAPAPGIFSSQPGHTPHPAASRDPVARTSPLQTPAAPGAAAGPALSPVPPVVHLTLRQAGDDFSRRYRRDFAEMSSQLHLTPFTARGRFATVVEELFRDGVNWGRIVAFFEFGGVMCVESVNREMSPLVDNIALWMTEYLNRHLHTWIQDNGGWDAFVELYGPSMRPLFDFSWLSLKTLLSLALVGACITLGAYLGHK

Turning to `CCOP(=S)(OCC)SCCSCC`, the compound was called inactive in [1], in experiment [2], in [3], in [4], in [5] and in experiment [6]. The compound was classed as inactive (in experiment [7]; in experiment [8]; in [9]; in experiment [10]; in [11]; with BCL2L11 (gene 10018)). In addition, the outcome (in [12]; in experiment [13]; in experiment [14]; in the experiment with Caspase-3 (Homo sapiens); in experiment [15]; in experiment [16]) was inactive. Besides, in [17], the AC50 is 7.58 µM (active).

For the compound `COc1cccc(C(=O)NN(C(=O)c2cc(C)cc(C)c2)C(C)(C)C)c1C`, the result in experiment [1], in [5], in experiment [6], in [7], in experiment [8] and in [9] was inactive. For the same compound, the result (in experiment [10]; with BCL2L11 (gene 10018); in experiment [12]; in experiment [13]; with Caspase-3 (Homo sapiens); in experiment [15]) was inactive. The compound was called inactive in [18]. The AC50 was 19.5 µM (active) in [2]; 8.52 µM (active) in [3]; 16.7 µM (active) in experiment [4]; 7.69 µM (active) in experiment [11]; 18.7 µM (active) in experiment [16]; 1.16 µM (active) in [17].

In the case of `Cc1ccn2nc(S(=O)(=O)Nc3c(F)cccc3F)nc2n1`, the result in experiment [1], in experiment [2], in [3], in experiment [4], in [5] and in experiment [6] was inactive. Also, the outcome (in experiment [7]; in [8]; in experiment [9]; in experiment [10]; in [11]; in the experiment with BCL2L11 (gene 10018)) was inactive. Moreover, the outcome (in [12]; in experiment [13]; with Caspase-3 (Homo sapiens); in [15]; in [16]; in [18]) was inactive. In addition, the result in [17] was inactive.

For the compound `CC(C)[C@H](C(=O)O[C@H](C#N)c1cccc(Oc2ccccc2)c1)c1ccc(Cl)cc1`, the call in [1], in [2], in experiment [5], in [6], in experiment [7] and in experiment [8] was inactive. The call (in experiment [9]; in experiment [10]; in the experiment with BCL2L11 (gene 10018); in [12]; in [13]; in experiment [14]) was inactive. Also, the result (in the experiment with Caspase-3 (Homo sapiens); in experiment [15]; in experiment [18]) was inactive. Also, the AC50 is 50 µM (active) in experiment [3]; 37 µM (active) in experiment [4]; 24.7 µM (active) in [11]; 37.3 µM (active) in [16]; 20.8 µM (active) in experiment [17].

Consider `CCOP(=O)(SC(C)CC)N1CCSC1=O` (centres undefined), for which the compound was called inactive in experiment [1], in experiment [2], in [4], in [5], in experiment [6] and in [7]. For the same compound, the compound was called inactive (in experiment [8]; in experiment [9]; in [10]; in experiment [11]; with BCL2L11 (gene 10018); in [12]). The compound was classed as inactive (in [13]; in experiment [14]; with Caspase-3 (Homo sapiens); in experiment [15]; in experiment [16]). Further, the AC50 in [3] was 27.1 µM (active); in experiment [17] it was 2.56 µM (active).

Consider `CCC(CC)Nc1c([N+](=O)[O-])cc(C)c(C)c1[N+](=O)[O-]`, for which the result in experiment [1], in [2], in experiment [3], in experiment [6], in experiment [7] and in [8] was inactive. Further, the result (in [9]; in experiment [10]; with BCL2L11 (gene 10018); in experiment [13]; with Caspase-3 (Homo sapiens); in experiment [15]) was inactive. For the same compound, the call in [16] and in [18] was inactive. The AC50 is 60.6 µM (active) in experiment [4], 89.4 µM (active) in [5], 50 µM (active) in [11] and 13.1 µM (active) in experiment [17].
